Hits are enriched below; roughly 3% of the tested compounds scored in any of these assays.
FBA Mtb inh: Mtb fructose-bisphosphate aldolase inhibition; purified M. tuberculosis FBA, fluorescence read-out; inhibition, % at 1 µM; 360,000 compounds, 2.3% hits; in the data active = inhibition above about 27%;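 also: 0% = vehicle and 100% = reference inhibitor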
Target sequence (P9WQA3 whole entry, looked up): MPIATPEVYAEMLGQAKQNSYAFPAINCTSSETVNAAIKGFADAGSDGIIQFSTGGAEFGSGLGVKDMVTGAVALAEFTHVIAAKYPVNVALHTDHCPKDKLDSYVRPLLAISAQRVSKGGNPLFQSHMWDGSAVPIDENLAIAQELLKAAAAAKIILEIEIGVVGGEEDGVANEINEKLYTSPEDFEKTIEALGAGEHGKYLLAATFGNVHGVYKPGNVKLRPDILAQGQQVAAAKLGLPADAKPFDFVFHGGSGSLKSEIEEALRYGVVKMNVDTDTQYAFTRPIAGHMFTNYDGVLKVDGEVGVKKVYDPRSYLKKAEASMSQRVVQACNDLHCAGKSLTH
GDH-TPI inh: GDH-TPI coupled enzyme inhibition counter-screen; 360,000 compounds, 1.2% hits; GDH-TPI coupled enzyme counterscreen, NADH absorbance; inhibition, % at 4.8 µM; in the data active = inhibition above about 30%;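 also: 0% = DMSO wells and 100% = wells lacking the enzyme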
BioA inh: BioA (M. tuberculosis) enzyme inhibition | purified M. tuberculosis BioA enzyme, plate reader | inhibition, % at 9.99 µM | 360,000 compounds, 0.096% hits; in the data active = inhibition above about 40%
Vc quorum ag: induces V. cholerae light production without autoinducers; V. cholerae BH1578 lux reporter, luminescence, 6 h; activation, % at 18.7 µM; 350,000 compounds, 0.16% hits; in the data active = activation mostly above about 9.7%, no sharp cut-off
Active calls of the source: *; i = inactive; . = no result given; + = active, no number.

SMILES	FBA Mtb inh	GDH-TPI inh	BioA inh	Vc quorum ag
CN1[C@H](C(=O)NC2CCCCC2)[C@@H](CO)[C@@H]2Cn3c(ccc(/C=C/c4ccccc4)c3=O)[C@@H]21	.	.	0	.
C[C@@H]1CN([C@H](C)CO)C(=O)Cc2cc(NS(=O)(=O)c3ccc(F)cc3)ccc2O[C@H]1CN(C)S(=O)(=O)c1cccs1	.	.	-4	.
COc1ccc(C(=O)c2sc(NC(C)C)nc2N)cc1OC	-2	37*	1	0
COC(=O)NC(Nc1sc2c(c1C(N)=O)CCCC2)(C(=O)OC)C(F)(F)F (centres undefined)	1	-5	1	17*
COc1ccccc1S(=O)(=O)N[C@H]1CC[C@@H](CCNC(=O)C2CCC2)O[C@H]1CO	.	.	1	.
O=C(/C=C/c1ccco1)NC(=S)Nc1ccccn1	1	40*	-1	i
C[C@H](O)C#Cc1ccc2c(c1)O[C@H](CN(C)C(=O)c1ccccc1)[C@@H](C)CN([C@@H](C)CO)S2(=O)=O	.	.	0	.
CCCc1c(C(=O)N/N=C/C(C)=C/c2ccco2)nnn1-c1nonc1N	2	26	2	i
CC(=O)Nc1ccc2nc(NC(=O)c3ccco3)sc2c1	-1	32*	-1	1
O=C1c2ccccc2NC(c2ccccn2)N1c1ccc(Cl)cc1 (centres undefined)	18	-2	1	1
O=C(C[C@@H]1C[C@H]2c3cc(NC(=O)NC4CCCC4)ccc3O[C@H]2[C@H](CO)O1)NCCc1ccccc1	.	.	-1	.
CN(C)c1ccc(C=NC(CO)C(O)c2ccc([N+](=O)[O-])cc2)cc1 (centres undefined)	-7	38*	.	0
c1ccc(-c2cc3ccccc3cn2)cc1	3	2	-2	-2
C[C@H](CO)N1C[C@H](C)[C@H](CN(C)C(=O)C2CCC2)Oc2cc(C#C[C@@H](C)O)ccc2S1(=O)=O	.	.	-2	.
COc1ccc(/C=C2\Oc3cc(OC(=O)N4CCOCC4)ccc3C2=O)c(OC)c1	-4	31*	-3	-1
Cc1cccc(S(=O)(=O)c2c(N)n(/N=C/c3cccnc3)c3nc4ccccc4nc23)c1	-2	3	0	i
Cc1onc(-c2c(F)cccc2Cl)c1C(=O)Nc1nnc(-c2ccccc2)s1	19	22	-2	i
COc1ccccc1/C=C/C=N/n1c(-c2ccncc2)n[nH]c1=S	-3	32*	.	0
COc1ccc(/C=C2\SC(=O)N(CCC(=O)N3CCN(C)CC3)C2=O)cc1	-1	41*	0	0
Cc1c(C(=O)C(=O)N2CCC3(CC2)OCCO3)c2ccccc2n1C	2	46*	-1	0
CCN1C(=O)/C(=C\N(C)C)c2ccccc21	-2	32*	1	.
COCCNC(=O)C[C@H]1C[C@@H]2c3cc(NC(=O)Nc4ccccc4F)ccc3O[C@@H]2[C@H](CO)O1	.	.	-1	.
C[C@H](CO)N1C[C@H](C)[C@H](CN(C)C(=O)Nc2ccccc2)Oc2ncc(/C=C/c3ccccc3)cc2C1=O	.	.	1	.
O=C(N/N=C/c1c(O)n(-c2ccccc2Cl)c(=O)c2ccccc12)C1COc2ccccc2O1 (centres undefined)	34*	15	.	0
CCOC(=O)C(=CNc1cc(OC)ccc1-n1cccc1)C(=O)OCC	13	36*	0	0
SMILES	FBA Mtb inh	GDH-TPI inh	BioA inh	Vc quorum ag
C[C@@H]1CN([C@H](C)CO)C(=O)c2cc(-c3cccc(F)c3)cnc2O[C@@H]1CN(C)Cc1cccc(F)c1	.	.	2	.
CCN(CC)c1nc2c(s1)C(=O)CC(C)(C)C2	-2	35*	-2	i
Cc1ccccc1C(=O)/C=C1\NC(=O)CS1	-2	48*	.	0
C[C@H]1CN([C@@H](C)CO)C(=O)Cc2cc(NC(=O)CCN3CCOCC3)ccc2O[C@@H]1CN(C)C(=O)Nc1cccc2ccccc12	.	.	-3	.
COc1ccccc1/C=C\C=N\NC(=O)CCn1nnc2ccccc21	4	38*	.	2
O=C(COC(=O)c1cccc(Cl)c1)NC1CCS(=O)(=O)C1 (centres undefined)	3	7	-1	-3
FC(F)(F)c1cc(C(F)(F)F)c2ccc(Oc3ccccc3)nc2n1	-2	17	-5	i
COc1ccccc1-c1ccc2c(c1)[C@@H]1[C@@H](CCN1S(=O)(=O)c1ccccc1F)[C@H](CO)N2	.	.	-1	.
O=C(OCC(=O)N1CCN(c2ccccc2)CC1)c1ccccc1OC(F)F	0	-6	0	-2
CCN1CCN(C(=O)c2cc(-c3ccco3)nc3ccccc23)CC1	130*	12	-5	-6
CCN(CC)S(=O)(=O)c1ccc(C(=O)Nc2nnc(NC(=S)Nc3ccccc3)s2)cc1	0	41*	.	i
Cc1cc(C)cc(C(=O)/C=C2\NC(=O)CS2)c1	-3	39*	1	0
C[C@@H]1CN([C@H](C)CO)C(=O)Cc2cc(NC(=O)Nc3ccc(F)cc3)ccc2O[C@@H]1CN(C)C(=O)Nc1ccc(C(F)(F)F)cc1	.	.	-3	.
O=C(C[C@H]1CC[C@H]2[C@@H](COC[C@@H](O)CN2Cc2ccc(Oc3ccccc3)cc2)O1)N1CCCCC1	.	.	1	.
CN(C)CC(=O)Nc1ccc2c(c1)[C@@H]1C[C@@H](CC(=O)NCc3ccc(Cl)cc3)O[C@H](CO)[C@@H]1O2	.	.	1	.
O=C(NNS(=O)(=O)c1ccc(F)cc1)c1ccccc1	147*	10	-1	2
COc1cc2oc3ccccc3c(=O)c2cc1OC	+	22	0	-1
C[C@@H]1CN([C@@H](C)CO)C(=O)c2cc(C#Cc3ccc(F)cc3)cnc2O[C@@H]1CN(C)C(=O)Nc1ccc(F)cc1	.	.	0	.
O=S(=O)(c1ccc(F)cc1)N1CCCCN2[C@H](CO)[C@H](c3ccc(C#CC4CCCC4)cc3)[C@H]2C1	.	.	2	.
COc1ccc(-c2oc3ncnc(NCCN4CCOCC4)c3c2-c2ccc(OC)cc2)cc1	12	12	3	3
O=C(N/N=C/C=C/c1ccccc1)c1cc(C2CC2)[nH]n1	-1	67*	0	i
CCOC(=O)c1ccc(/C=C2\c3ccccc3C(=O)N2c2ccccc2)cc1F	5	10	0	0
O=C(C[C@@H]1C[C@@H]2c3cc(NC(=O)NC4CCCC4)ccc3O[C@@H]2[C@@H](CO)O1)NCc1cc(F)ccc1F	.	.	-1	.
CCc1noc(C)c1C(=O)NCCN1C(=O)S/C(=C\c2ccc(OC)cc2)C1=O	-5	31*	-1	2
COc1ccc(-c2oc3ccccc3c(=O)c2OC(C)=O)cc1	+	46*	11	-3
SMILES	FBA Mtb inh	GDH-TPI inh	BioA inh	Vc quorum ag
COc1ccc(NC(=O)Nc2ccc3c(c2)CC(=O)N([C@@H](C)CO)C[C@@H](C)[C@H](CN(C)S(=O)(=O)c2cccs2)O3)cc1	.	.	-1	.
O=c1[nH]cnc2nc(-c3ccc(N(CCCl)CCCl)cc3)[nH]c12	.	47*	-2	1
COC(=O)C1=CNC=C(C(=O)OC)C1c1ccc(Cl)cc1	+	6	4	i
COc1ccc(-c2ccc3oc(-c4ccc(OC)cc4)c(C#CCO)c3c2)cc1	16	31*	0	-1
COc1cc(/C=N/NC(=O)/C(=C\c2ccc3c(c2)OCO3)NC(=O)c2ccccc2)ccc1O	-4	47*	-1	i
C[C@H](CO)N1C[C@H](C)[C@H](CN(C)S(=O)(=O)c2ccc(F)cc2)OCCCC[C@H](C)Oc2ccc(NC(=O)c3ccncc3)cc2C1=O	.	.	1	.
N#Cc1c(C(F)(F)F)cc(-c2ccccc2Cl)[nH]c1=O	145*	10	2	0
O=C(C[C@H]1C=C[C@H](NS(=O)(=O)c2cccc(F)c2)[C@H](CO)O1)NCc1ccc2c(c1)OCO2	.	.	-2	.
